# Experimental data from the supplement of paper PMC10849652.
# The full data set covers some 8,800 targets. This sample favours those with a hit. About 0.5% of all pairs of compound and target were hits. A number with no mark means an inactive call.
# Columns and labels:
# Test in all cases: log2 fold change, soluble protein after heating vs DMSO (PISA); higher = thermal stabilisation; K562 lysate, 10 uM; active = over 0.2 and 3.5 SD of the protein, either way, in both replicates (recomputed)
# vemurafenib = compound: CCCS(=O)(=O)Nc1ccc(F)c(C(=O)c2c[nH]c3ncc(-c4ccc(Cl)cc4)cc23)c1F [vemurafenib]
# Procedure, shortened: (§1)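 Dounce homogenisation of K562 pellets in PBS pH 7.4 with 1 mM MgCl2 produced a crude extract, used at 1 mg/mL protein. Exposure to 10 μM compound lasted 30 min, and aliquots were then heated for 3 min across 48°C-58°C, pooled and brought to 0.5% NP-40 at 4°C. The supernatant after 21,000xg for 90 min was quantified by TMTpro 16plex LC-MS/MS with channel sums equalised. Duplicate values are given as log-two fold change in thermal stability relative to solvent controls.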
# [1] = compound: CCCS(=O)(=O)Nc1ccc(F)c(C(=O)c2c[nH]c3ncc(Cl)cc23)c1F
# Procedure, shortened: as §1
# barasertib = compound: CCN(CCCOc1ccc2c(Nc3cc(CC(=O)Nc4cccc(F)c4)[nH]n3)ncnc2c1)CCOP(=O)(O)O [barasertib]
# Procedure, shortened: as §1
# [2] = compound: CC[C@@H]1C(=O)N(C)c2cnc(Nc3ccc(C(=O)NC4CCN(C)CC4)cc3OC)nc2N1C1CCCC1
# Procedure, shortened: as §1
# volasertib = compound: CC[C@@H]1C(=O)N(C)c2cnc(Nc3ccc(C(=O)N[C@H]4CC[C@H](N5CCN(CC6CC6)CC5)CC4)cc3OC)nc2N1C(C)C [volasertib]
# Procedure, shortened: as §1
# [3] = compound: CCn1c(C(=O)N(C2CC2)C2CC2)cc2c3c(ncn3C)c(Nc3cc(C)n(C)n3)nc21
# Procedure, shortened: as §1
# [4] = compound: CCn1cc(-c2ccnc3[nH]c(-c4cccc(CN(C)C)c4)cc23)c(-c2ccc(NC(=O)N(C)C)cc2)n1
# Procedure, shortened: as §1
# [5] = compound: CN1CCC(CNc2ccc3ncc(-c4cccc(OC(F)(F)F)c4)n3n2)CC1
# Procedure, shortened: as §1
# saracatinib = compound: CN1CCN(CCOc2cc(OC3CCOCC3)c3c(Nc4c(Cl)ccc5c4OCO5)ncnc3c2)CC1 [saracatinib]
# Procedure, shortened: as §1
# sotrastaurin = compound: CN1CCN(c2nc(C3=C(c4c[nH]c5ccccc45)C(=O)NC3=O)c3ccccc3n2)CC1 [sotrastaurin]
# Procedure, shortened: as §1
# UniProt Q9UGU0, sequence (Q9UGU0 whole entry, looked up): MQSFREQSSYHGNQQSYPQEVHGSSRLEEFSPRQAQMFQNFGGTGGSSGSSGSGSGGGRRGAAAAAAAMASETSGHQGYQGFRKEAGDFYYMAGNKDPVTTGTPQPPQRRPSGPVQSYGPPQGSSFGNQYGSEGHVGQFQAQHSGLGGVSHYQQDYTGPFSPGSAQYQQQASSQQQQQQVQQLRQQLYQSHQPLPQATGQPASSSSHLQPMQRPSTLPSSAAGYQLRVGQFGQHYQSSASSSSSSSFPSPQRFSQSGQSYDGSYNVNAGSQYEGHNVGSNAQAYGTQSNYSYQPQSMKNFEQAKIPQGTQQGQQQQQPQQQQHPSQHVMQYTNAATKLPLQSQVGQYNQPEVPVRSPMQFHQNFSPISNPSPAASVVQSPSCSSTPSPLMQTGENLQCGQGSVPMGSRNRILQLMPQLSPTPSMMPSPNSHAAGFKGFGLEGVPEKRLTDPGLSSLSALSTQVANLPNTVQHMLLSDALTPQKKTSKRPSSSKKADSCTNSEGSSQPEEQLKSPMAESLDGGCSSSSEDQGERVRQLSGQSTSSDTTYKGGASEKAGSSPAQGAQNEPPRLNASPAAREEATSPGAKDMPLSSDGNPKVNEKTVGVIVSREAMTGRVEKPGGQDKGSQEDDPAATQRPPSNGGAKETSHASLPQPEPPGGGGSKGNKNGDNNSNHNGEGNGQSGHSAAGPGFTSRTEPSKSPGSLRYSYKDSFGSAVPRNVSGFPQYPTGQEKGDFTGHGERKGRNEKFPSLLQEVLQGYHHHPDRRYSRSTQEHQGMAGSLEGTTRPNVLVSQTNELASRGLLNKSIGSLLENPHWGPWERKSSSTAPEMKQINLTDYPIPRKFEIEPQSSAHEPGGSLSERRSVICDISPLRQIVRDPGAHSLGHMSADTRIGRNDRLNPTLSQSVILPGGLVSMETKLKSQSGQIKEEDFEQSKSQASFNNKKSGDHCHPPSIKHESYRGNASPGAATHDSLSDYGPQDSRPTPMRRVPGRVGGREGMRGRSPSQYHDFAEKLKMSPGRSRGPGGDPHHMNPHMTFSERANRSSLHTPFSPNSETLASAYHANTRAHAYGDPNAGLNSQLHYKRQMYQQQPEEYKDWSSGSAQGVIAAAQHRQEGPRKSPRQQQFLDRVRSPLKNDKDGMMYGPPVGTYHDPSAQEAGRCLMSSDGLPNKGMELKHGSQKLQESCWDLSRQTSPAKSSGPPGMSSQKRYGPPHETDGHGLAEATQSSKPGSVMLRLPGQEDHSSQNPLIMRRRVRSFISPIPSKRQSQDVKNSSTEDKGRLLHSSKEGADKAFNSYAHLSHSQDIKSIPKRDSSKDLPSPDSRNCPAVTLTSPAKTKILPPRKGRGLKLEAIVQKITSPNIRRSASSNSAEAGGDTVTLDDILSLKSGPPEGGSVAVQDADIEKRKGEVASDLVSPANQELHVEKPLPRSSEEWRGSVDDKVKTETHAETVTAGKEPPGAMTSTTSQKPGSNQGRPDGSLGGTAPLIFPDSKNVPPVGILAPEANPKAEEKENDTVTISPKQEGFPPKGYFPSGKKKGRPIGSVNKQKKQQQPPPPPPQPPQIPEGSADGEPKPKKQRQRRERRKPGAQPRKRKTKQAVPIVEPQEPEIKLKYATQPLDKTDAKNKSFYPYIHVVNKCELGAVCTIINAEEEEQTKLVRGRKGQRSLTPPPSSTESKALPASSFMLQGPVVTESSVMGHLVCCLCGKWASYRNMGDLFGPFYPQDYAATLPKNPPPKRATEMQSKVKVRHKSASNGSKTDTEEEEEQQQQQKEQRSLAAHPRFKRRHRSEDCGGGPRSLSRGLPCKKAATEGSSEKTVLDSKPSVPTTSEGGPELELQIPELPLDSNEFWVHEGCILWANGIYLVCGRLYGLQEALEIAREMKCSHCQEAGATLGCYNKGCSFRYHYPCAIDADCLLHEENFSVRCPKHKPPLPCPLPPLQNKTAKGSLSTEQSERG
# UniProt P21580, sequence (P21580 whole entry, looked up): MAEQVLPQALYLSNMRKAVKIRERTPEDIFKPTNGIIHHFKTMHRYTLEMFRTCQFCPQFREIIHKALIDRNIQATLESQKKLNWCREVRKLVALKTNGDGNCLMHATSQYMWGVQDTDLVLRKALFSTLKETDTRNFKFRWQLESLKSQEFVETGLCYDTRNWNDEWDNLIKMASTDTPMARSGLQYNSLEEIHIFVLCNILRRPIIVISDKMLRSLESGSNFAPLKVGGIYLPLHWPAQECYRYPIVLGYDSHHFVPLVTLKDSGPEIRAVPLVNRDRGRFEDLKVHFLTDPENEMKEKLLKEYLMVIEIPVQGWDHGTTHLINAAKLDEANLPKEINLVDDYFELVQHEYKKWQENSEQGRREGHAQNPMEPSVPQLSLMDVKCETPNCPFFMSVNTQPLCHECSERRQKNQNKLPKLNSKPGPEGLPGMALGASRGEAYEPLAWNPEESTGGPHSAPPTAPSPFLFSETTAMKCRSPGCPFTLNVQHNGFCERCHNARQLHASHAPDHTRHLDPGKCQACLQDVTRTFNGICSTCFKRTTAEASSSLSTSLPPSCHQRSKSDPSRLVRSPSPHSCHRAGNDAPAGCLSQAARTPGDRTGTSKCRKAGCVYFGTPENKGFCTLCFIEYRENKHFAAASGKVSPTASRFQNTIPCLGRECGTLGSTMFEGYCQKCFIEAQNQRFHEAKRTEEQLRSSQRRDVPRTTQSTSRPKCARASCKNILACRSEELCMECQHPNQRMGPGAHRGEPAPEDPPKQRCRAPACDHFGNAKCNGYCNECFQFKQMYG
# UniProt P15884, sequence (P15884 whole entry, looked up): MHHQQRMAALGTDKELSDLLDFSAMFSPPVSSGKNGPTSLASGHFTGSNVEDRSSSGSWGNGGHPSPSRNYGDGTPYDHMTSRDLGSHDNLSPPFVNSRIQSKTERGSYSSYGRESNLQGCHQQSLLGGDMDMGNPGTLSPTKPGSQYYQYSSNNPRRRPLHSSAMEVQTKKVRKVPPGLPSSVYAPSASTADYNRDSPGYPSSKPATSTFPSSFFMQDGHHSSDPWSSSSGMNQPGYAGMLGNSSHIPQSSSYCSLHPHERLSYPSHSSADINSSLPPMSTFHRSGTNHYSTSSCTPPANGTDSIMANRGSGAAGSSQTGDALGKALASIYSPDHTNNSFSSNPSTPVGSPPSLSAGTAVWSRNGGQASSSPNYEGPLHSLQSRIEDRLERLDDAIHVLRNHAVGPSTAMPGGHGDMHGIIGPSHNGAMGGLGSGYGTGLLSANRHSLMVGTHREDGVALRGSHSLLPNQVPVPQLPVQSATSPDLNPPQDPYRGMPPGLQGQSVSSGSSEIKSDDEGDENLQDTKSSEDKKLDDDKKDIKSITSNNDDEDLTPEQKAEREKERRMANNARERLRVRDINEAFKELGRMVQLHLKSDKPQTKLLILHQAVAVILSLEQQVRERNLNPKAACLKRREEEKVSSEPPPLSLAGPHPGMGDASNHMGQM
# UniProt P42680, sequence (P42680 whole entry, looked up): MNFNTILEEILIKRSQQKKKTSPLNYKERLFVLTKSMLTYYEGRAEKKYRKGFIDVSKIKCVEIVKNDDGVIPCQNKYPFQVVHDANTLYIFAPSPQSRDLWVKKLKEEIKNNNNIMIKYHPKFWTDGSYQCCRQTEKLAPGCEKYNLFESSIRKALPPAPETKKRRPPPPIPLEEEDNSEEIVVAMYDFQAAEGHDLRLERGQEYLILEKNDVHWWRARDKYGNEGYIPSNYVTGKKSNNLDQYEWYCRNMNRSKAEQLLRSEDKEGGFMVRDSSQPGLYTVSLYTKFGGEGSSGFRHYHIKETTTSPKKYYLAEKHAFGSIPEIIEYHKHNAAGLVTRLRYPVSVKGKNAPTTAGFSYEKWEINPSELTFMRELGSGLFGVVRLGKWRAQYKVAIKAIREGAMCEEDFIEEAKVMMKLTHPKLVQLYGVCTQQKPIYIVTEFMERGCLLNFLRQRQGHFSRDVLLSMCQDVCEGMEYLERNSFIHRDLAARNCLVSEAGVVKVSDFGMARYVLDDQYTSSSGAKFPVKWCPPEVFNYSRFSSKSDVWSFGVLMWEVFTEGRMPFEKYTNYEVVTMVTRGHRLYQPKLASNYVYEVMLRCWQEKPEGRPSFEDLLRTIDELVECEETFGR
# UniProt P55851, sequence (P55851 whole entry, looked up): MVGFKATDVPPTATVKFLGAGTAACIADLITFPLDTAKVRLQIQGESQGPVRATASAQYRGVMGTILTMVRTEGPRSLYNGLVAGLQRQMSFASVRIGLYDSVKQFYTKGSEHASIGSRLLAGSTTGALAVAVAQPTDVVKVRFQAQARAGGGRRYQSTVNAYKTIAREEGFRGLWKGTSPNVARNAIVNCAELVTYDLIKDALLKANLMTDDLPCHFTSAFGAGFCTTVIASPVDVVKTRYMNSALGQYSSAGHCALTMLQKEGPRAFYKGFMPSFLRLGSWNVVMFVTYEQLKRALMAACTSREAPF
# UniProt Q9BRN9, sequence (Q9BRN9 whole entry, looked up): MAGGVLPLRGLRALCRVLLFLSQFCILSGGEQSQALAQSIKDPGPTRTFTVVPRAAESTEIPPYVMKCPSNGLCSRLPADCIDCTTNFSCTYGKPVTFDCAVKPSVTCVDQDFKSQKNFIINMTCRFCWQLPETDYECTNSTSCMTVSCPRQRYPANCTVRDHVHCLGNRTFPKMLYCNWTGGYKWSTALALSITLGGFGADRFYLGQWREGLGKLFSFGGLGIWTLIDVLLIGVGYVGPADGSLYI
# UniProt O60637, sequence (O60637 whole entry, looked up): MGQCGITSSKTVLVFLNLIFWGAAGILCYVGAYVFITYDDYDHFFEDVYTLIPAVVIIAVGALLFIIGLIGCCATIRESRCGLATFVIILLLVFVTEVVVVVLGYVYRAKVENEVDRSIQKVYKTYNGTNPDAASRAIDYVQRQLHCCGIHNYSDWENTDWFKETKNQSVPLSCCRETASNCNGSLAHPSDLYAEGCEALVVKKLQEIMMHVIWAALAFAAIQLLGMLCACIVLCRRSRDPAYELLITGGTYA
# UniProt Q6P9G4, sequence (Q6P9G4 whole entry, looked up): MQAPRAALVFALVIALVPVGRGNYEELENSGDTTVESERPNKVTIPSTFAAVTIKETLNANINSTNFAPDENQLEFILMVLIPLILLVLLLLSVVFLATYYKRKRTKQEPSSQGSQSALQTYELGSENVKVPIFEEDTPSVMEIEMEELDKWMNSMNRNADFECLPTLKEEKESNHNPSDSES
Target,log2 fold change (vemurafenib),log2 fold change [1],log2 fold change (barasertib),log2 fold change [2],log2 fold change (volasertib),log2 fold change [3],log2 fold change [4],log2 fold change [5],log2 fold change (saracatinib),log2 fold change (sotrastaurin)
UBXN6 (UniProt Q9BZV1),0.046,-0.192,-0.007,-0.025,-0.075,-0.001,0.008,-0.015,-0.03,0.025
TUBB4A (UniProt M0QYM7),0.019,-0.099,0.315,-0.193,-0.069,-0.053,-0.772,0.448,–,0.111
TXNRD2 (UniProt Q9NNW7),-0.004,0.036,-0.047,0.023,-0.005,-0.008,-0.031,0.082,0,-0.021
TTC27 (UniProt Q6P3X3),0.015,0.007,0.028,-0.07,-0.074,0.015,-0.085,-0.058,0.055,0.051
TMEM161B (UniProt Q8NDZ6),-0.112,-0.076,0.076,-0.073,-0.055,-0.028,0.055,-0.104,–,0.009
TSPAN3 (UniProt O60637),-0.075,-0.052,–,0.01,0.073,-0.222,0.663 (active),-0.3,-0.038,–
UBTF (UniProt P17480),-0.024,0.002,0.011,-0.291 (active),-0.011,0.002,0.038,-0.067,0.042,0.023
TRIM3 (UniProt O75382),0.13,-0.085,–,-0.029,0.09,–,–,–,–,–
TEC (UniProt P42680),-0.081,-0.119,–,-0.054,0.14,–,–,–,–,–
TUBB6 (UniProt K7ES63),0.072,-0.027,-0.012,-0.096,-0.064,0.018,-0.06,0.23,–,0.036
TLE3 isoform 5 (UniProt Q04726),–,0.037,-0.176,0.026,-0.025,0.034,0.101,0.178,0.049,0.015
UBAP2L (UniProt F8W726),0.094,-0.031,–,–,-0.018,–,–,–,–,-0.052
TK1 (UniProt K7ERV3),-0.001,–,0.072,-0.105,–,0.049,-0.102,0.068,0.089,-0.147
TPD52L2 isoform 3 (UniProt O43399),–,–,0.026,–,–,-0.028,-0.141,0.135,–,–
TRAF7 (UniProt Q6Q0C0),-0.07,–,–,0.053,–,0.012,-0.065,0.191,0.132,-0.044
TMPO isoform 2 (UniProt P42167),0.08,–,0.185,0.075,–,–,–,–,0.044,–
TTLL12 (UniProt V9GY16),0.261,–,0.102,0.227,–,-0.465,-0.393,0.133,–,-0.175
UBN1 (UniProt Q9NPG3),-0.053,-0.069,–,0.1,0.005,–,-0.127,0.057,0.04,0.133
TNFAIP3 (UniProt P21580),–,0.004,-0.015,-0.412,-0.063,0.051,-0.009,0.017,0.029,-0.006
TMEM154 (UniProt Q6P9G4),–,–,–,0.022,–,-0.08,–,–,-0.036,0.116
UBAP2L isoform 1 (UniProt Q14157),–,–,0.001,–,–,0.207,–,–,–,-0.105
TEDC1 (UniProt Q86SX3),–,0.103,–,0.106,-0.041,0.019,–,–,-0.02,-0.037
TCF4 (UniProt P15884),–,-0.015,–,-0.017,0.126,0.008,-0.011,0.03,0.021,-0.017
TCF3 isoform 2 (UniProt P15923),–,–,–,–,–,0.065,–,–,–,0.043

Target,log2 fold change (vemurafenib),log2 fold change [1],log2 fold change (barasertib),log2 fold change [2],log2 fold change (volasertib),log2 fold change [3],log2 fold change [4],log2 fold change [5],log2 fold change (saracatinib),log2 fold change (sotrastaurin)
TNIK isoform 5 (UniProt Q9UKE5),–,-0.118,0.021,–,-0.087,-0.059,-0.051,-0.065,0.022,0.034
TXNIP (UniProt Q9H3M7),0.008,–,-0.005,-0.006,–,0.016,0.209,-0.11,-0.07,0.016
TM2D3 (UniProt Q9BRN9),–,–,-0.105,-0.079,–,0.199,-0.934 (active),0.444,–,–
UCP2 (UniProt P55851),0.09,–,–,–,–,-0.024,–,–,–,-0.001
TXNRD2 isoform 3 (UniProt Q9NNW7),–,–,–,–,–,-0.081,–,–,–,–
TUBA4A (UniProt C9JQ00),–,–,0.267,–,–,–,0,-0.045,–,–
TLE3 (UniProt H0YL70),–,–,–,–,–,–,–,–,0.152,–
UBR4 isoform 4 (UniProt Q5T4S7),0.02,-0.1,–,-0.096,-0.104,0.077,–,–,0.061,–
TJP1 (UniProt H0Y3R8),–,–,–,–,–,–,0.048,-0.16,–,–
TMSB4X (UniProt P62328),–,-0.068,0.056,0.084,0.104,-0.187,-0.191,0.371,–,0.205
"UBAP2, A0A0D9SFI5",–,–,–,–,–,–,–,–,–,0.007
TGFBR1 isoform 2 (UniProt P36897),–,–,–,-0.005,–,–,–,–,1.04 (active),–
TMC1 (UniProt Q8TDI8),0.089,-0.02,–,-0.164,-0.021,-0.059,–,–,–,0.141
TJP1 (UniProt G3V1L9),0.076,–,-0.034,–,–,-0.021,0.04,-0.004,0.096,-0.046
TCF20 (UniProt Q9UGU0),–,-0.106,0.084,–,0.006,–,-0.02,-0.031,0.038,0.086
TUBB4A (UniProt P04350),–,0.036,-0.006,0.045,0.104,0.02,-0.09,0,-0.033,-0.007
U2AF1L5 (UniProt P0DN76),–,-0.013,–,0.027,-0.036,0.015,-1.21 (active),0.389,-0.007,–
TFPI isoform 2 (UniProt P10646),0,–,–,–,–,–,–,–,–,-0.011
TFPT (UniProt P0C1Z6),–,-0.019,0.148,–,0.015,–,–,–,0.005,–
TCF3 (UniProt X6REB3),0.075,–,–,–,–,–,0,0.128,–,–
TMEM132A isoform 2 (UniProt Q24JP5),–,0.239,–,-0.078,-0.144,0.028,0.055,0.3,–,0.044
UBL5 (UniProt Q9BZL1),0.014,–,0.036,-0.015,–,-0.028,-0.126,0.097,-0.007,-0.186
TASP1 (UniProt Q9H6P5),–,0.028,0.13,-0.082,-0.02,-0.047,–,–,-0.082,0.02
